Entries with a potency or affinity are not part of this list. Results filed as inconclusive are left out. Active and inactive are the calls of the source.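 The calls were made as follows: active = signal-lowering compounds whose fitted half-maximal concentration is at or below twice the top tested dose in every run; inconclusive = runs disagree, flat 30 to 70% inhibition, or poor curve fit; inactive = the rest.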
assay: inhibitors of CMV-promoter luciferase reporter, dose response, counter-screen for Pax8 inhibitor project, cell-based, HEK293, luminescence, dry powder (AID 743020); settings: SteadyGlo luminescence, 24 h; series mostly up to 35 µM;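 also: HEK293 cells stably expressing the CMV luciferase reporter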

Row | SMILES | outcome
1 | COc1ccccc1N1CCN(Cc2cc(Br)c(O)c3ncccc23)CC1 | inactive
2 | Cc1ccc2c(c1C)-c1c(ccc(C)c1C)C(=O)C2=O | inactive
3 | CCOC(=O)Nc1ccc2c(c1)N(C(=O)CCCl)c1ccccc1[S@]2=O | inactive
4 | Cc1ccc(S(=O)(=O)N2CCCCC2)cc1NC(=O)Cc1c[nH]c2ccccc12 | inactive
5 | Cc1noc(/C=C/c2ccco2)c1S(=O)(=O)N1CCC(C(=O)NC(C)c2ccccc2)CC1 (stereo unspecified) | inactive
6 | Cc1ccc(S(=O)(=O)CCC(=O)c2ccc(O)cc2O)cc1 | inactive
7 | COc1ccc(S(=O)(=O)Nc2ccc3c(c2)C(=O)N([C@H](C)CO)C[C@H](C)[C@@H](CN(C)S(=O)(=O)c2ccc(C)cc2)OCCCC[C@H](C)O3)cc1 | inactive
8 | CCCN(CCC)Cc1c(C(=O)N/N=C/C(C)=C\c2ccco2)nnn1-c1nonc1N | inactive
9 | O=C(c1nnsc1S(=O)(=O)c1ccc(Cl)cc1)N1CCOCC1 | inactive
10 | O=C(Nc1ccc([N+](=O)[O-])cn1)c1cc(-c2cccc(Br)c2)nc2ccccc12 | inactive
11 | CN(C)N=Nc1nc[nH]c1C(N)=O | inactive
12 | COc1ccc(-c2cc(-c3ccccc3)c(C#N)c(S(C)(=O)=O)n2)cc1 | inactive
13 | Nc1ncnc2c(C3OC(CO)C(O)C3O)scc12 (stereo unspecified) | inactive
14 | COc1cccc(/C=N/NC(=O)c2ccc(N3CCCC3=O)cc2)c1 | inactive
15 | CN(C)CCOc1ccc2c(c1)C(=O)C(=Cc1ncc([N+](=O)[O-])n1C)C2 | inactive
16 | COc1ccc(C(=O)N/N=C/c2ccc(OC)c(CN3CCN(c4ccc(F)cc4)CC3)c2)cc1 | inactive

Reference: PubChem BioAssay
